Inconclusive results are not listed. Calls of active or inactive are those of the source. The call rests on the fitted dose curve; in most records, active means well fitted curve in the direction sought with a large enough effect; inconclusive means small, poorly fitted or top-dose-only effect, or effect the other way, or another doubt; inactive means no such curve, though single readings can be large or run the other way.
The compounds below were run against Pyruvate kinase PKM (Homo sapiens) (UniProt P14618) (assay: Secondary assay for Activators of Human Pyruvate Kinase M1 isoform). Conditions: purified hPK-M1, LDH-coupled NADH fluorescence kinetic; series mostly up to 57.5 µM; activity change, positive = activation: at the top concentration.
Sequence of Pyruvate kinase PKM (Homo sapiens) (P14618 whole entry, looked up, canonical isoform): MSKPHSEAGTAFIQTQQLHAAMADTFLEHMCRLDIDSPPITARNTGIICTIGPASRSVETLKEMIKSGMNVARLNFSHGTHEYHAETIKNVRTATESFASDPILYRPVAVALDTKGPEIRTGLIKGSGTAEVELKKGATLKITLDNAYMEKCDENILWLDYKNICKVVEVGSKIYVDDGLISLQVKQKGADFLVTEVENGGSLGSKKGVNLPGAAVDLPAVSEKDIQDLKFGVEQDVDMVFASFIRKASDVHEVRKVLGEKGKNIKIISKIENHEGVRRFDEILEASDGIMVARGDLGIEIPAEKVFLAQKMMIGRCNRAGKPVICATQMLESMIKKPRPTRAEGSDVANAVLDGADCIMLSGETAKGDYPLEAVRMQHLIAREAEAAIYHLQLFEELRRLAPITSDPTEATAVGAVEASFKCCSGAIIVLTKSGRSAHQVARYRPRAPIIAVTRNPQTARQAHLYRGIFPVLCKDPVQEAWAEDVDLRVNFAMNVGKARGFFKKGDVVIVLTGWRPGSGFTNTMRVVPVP
Source text: Confirmatory assay NIH Chemical Genomics Center [NCGC] Matthew G. Vander Heiden, M.D., Ph.D. [Harvard Medical School, 77 Avenue Louis Pasteur, Boston, MA 02115] NCGC Assay Overview: Human pyruvate kinase […] (hPK-M1)enzyme was supplied as a highly purified (>95% pure) preparation from Harvard Medical School and a secondary assay was used to evaluate compounds. This assay couples the formation of pyruvate from hPK-R using lactate dehydrogenase (LDH) and NADH. The depletion of NADH is followed in a fluorescent-based kinetic assay that follows the formation of pyruvate to lactate, as catalyzed LDH. Pyruvate kinase substrates, PEP and ADP, were present in the assay at 0.1 mM and 4 mM respectively. In this kinetic assay initial rates were determined by following the fluorescence of NADH depletion.
NCGC Assay Protocol Summary: Three uL of substrate mix (final concentration, 50 mM Tris-Cl pH 8.0, 200 mM KCl, 15 mM MgCl2, 0.1 mM PEP, 4.0 mM ADP, and 0.2 mM NADH) was dispensed into black-solid 1536 well plates. 23 nL of compounds were delivered by a pin tool and 1 uL of enzyme mix (final concentrations, 10 nM hPK-M1 and 1 uM of LDH) was added. Plates were immediately placed in ViewLux (Perkin Elmer) and NADH fluorescence was determined at 30 second exposure intervals for between 3 and 6 minutes. Data were normalized to the uninhibited controls.

Activity change, positive = activation, inactive:
C=Cc1cc2c(s1)c1cnn(Cc3ccccc3F)c(=O)c1n2C -6.78%
COc1ccc(S(=O)(=O)N2CCN(S(=O)(=O)c3c(F)cccc3F)CC2)cc1 5.64%
O=S(=O)(c1c(F)cccc1F)C1CCN(S(=O)(=O)c2ccc3c(c2)OCCO3)CC1 -23.9%
O=S(=O)(c1ccc2c(c1)OCCO2)N1CCN(S(=O)(=O)c2ccc3c(c2)OCCO3)CC1 4.7%
O=C1CN(S(=O)(=O)c2c(F)cccc2F)CCN1S(=O)(=O)c1ccc2c(c1)OCCO2 -4.39%

Reference: PubChem BioAssay AID1542 (National Center for Advancing Translational Sciences (NCATS), 2009)
